In PubChem BioAssay AID1159580 (chemical genetic matrix, 2015):
Several values for one entry are separate records, joined by “and”; a condition that tells them apart may be missing. Equal entries are not always repeated. The whole screen tested about 5,500 compounds, of which about 2,000 (36%) were called active. Not shown: some 18% with an inconclusive outcome. No stated cut-off is given here; in the data, active means normalized growth mostly below about 0.91 (no sharp cut-off); inconclusive means no clear call, values can overlap the other calls; inactive means mostly above about 0.92. The list shows a part of the results.

Test: chemical genetic growth profiling, strain panel (AID 1159580);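 further: tested at 20 µM; growth read once vehicle control cultures reached saturation at 30 °C; 1 = growth at the plate median or of vehicle wells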
Details: S. cerevisiae deletion strains, growth OD

Measured: normalized growth

Clc1ccc2c(c1)C(N1CCNCC1)=Nc1ccccc1O2
inactive: locus YAL013W, strain DEP1, stronger effect = lower value 0.984 and 1.02 | locus YAL030W, strain snc1, stronger effect = lower value 0.978 | locus YAL040C, strain CLN3, stronger effect = lower value 1.01 | locus YBL061C, strain skt5, stronger effect = lower value 0.991 | locus YBR009C, strain hhf1, stronger effect = lower value 0.963 | locus YBR021W, strain FUR4, stronger effect = lower value 0.989 | locus YBR023C, strain chs3, stronger effect = lower value 0.969 | locus YBR171W, strain sec66, stronger effect = lower value 0.991 | locus YBR229C, strain ROT2, stronger effect = lower value 0.952 | locus YBR231C, strain swc5, stronger effect = lower value 0.994 | locus YBR279W, strain paf1, stronger effect = lower value 0.968 | locus YCL011C, strain gbp2, stronger effect = lower value 0.988 | locus YCL016C, strain dcc1, stronger effect = lower value 0.979 | locus YCL029C, strain bik1, stronger effect = lower value 0.986 | locus YCL069W, strain vba3, stronger effect = lower value 0.969 | locus YCR088W, strain abp1, stronger effect = lower value 0.994 | locus YDL005C, strain med2, stronger effect = lower value 0.994 | locus YDL035C, strain GPR1, stronger effect = lower value 0.972 | locus YDL040C, strain nat1, stronger effect = lower value 1.01 | locus YDL074C, strain BRE1, stronger effect = lower value 1.03 | locus YDL101C, strain DUN1, stronger effect = lower value 0.991 | locus YDL134C, strain PPH21, stronger effect = lower value 0.996 | locus YDL185W, strain tfp1, stronger effect = lower value 0.986 | locus YDL192W, strain arf1, stronger effect = lower value 0.99 | locus YDR001C, strain nth1, stronger effect = lower value 0.992 | locus YDR069C, strain doa4, stronger effect = lower value 0.901 | locus YDR101C, strain arx1, stronger effect = lower value 0.995 | locus YDR150W, strain NUM1, stronger effect = lower value 0.974 | locus YDR159W, strain sac3, stronger effect = lower value 0.984 | locus YDR162C, strain NBP2, stronger effect = lower value 0.988 | locus YDR195W, strain ref2 1.07 | locus YDR297W, strain sur2, stronger effect = lower value 0.992 | locus YDR318W, strain mcm21, stronger effect = lower value 0.993 | locus YDR334W, strain swr1, stronger effect = lower value 0.957 | locus YDR335W, strain msn5, stronger effect = lower value 0.975 | locus YDR388W, stronger effect = lower value 0.98 | locus YDR392W, strain spt3, stronger effect = lower value 1.06 | locus YDR502C, strain sam2, stronger effect = lower value 0.959 | locus YEL003W, strain gim4, stronger effect = lower value 0.996 | locus YEL037C, strain rad23, stronger effect = lower value 0.968 | locus YEL061C, strain CIN8 (second series), stronger effect = lower value 0.992 | locus YEL061C, strain CIN8, stronger effect = lower value 0.984 | locus YER002W, strain NOP16, stronger effect = lower value 0.998 | locus YER015W, strain faa2, stronger effect = lower value 0.983 | locus YER016W, strain bim1, stronger effect = lower value 0.993 | locus YER110C, stronger effect = lower value 0.978 | locus YER111C, strain swi4, stronger effect = lower value 0.984 | locus YER155C, strain BEM2 (second series), stronger effect = lower value 0.992 | locus YER155C, strain BEM2, stronger effect = lower value 1 | locus YER167W, strain BCK2, stronger effect = lower value 0.994 | locus YGL078C, strain dbp3, stronger effect = lower value 0.968 | locus YGL086W, strain mad1, stronger effect = lower value 0.986 | locus YGL167C, strain pmr1, stronger effect = lower value 0.974 | locus YGL173C, strain kem1, stronger effect = lower value 0.928 | locus YGL227W, strain vid30, stronger effect = lower value 0.985 | locus YGL240W, strain doc1, stronger effect = lower value 0.975 | locus YGL248W, strain PDE1, stronger effect = lower value 0.987 | locus YGL253W, strain hxk2, stronger effect = lower value 0.989 | locus YGR078C, strain PAC10, stronger effect = lower value 1 | locus YGR135W, strain pre9, stronger effect = lower value 0.98 | locus YGR229C, strain SMI1, stronger effect = lower value 0.937 | locus YGR252W, strain gcn5, stronger effect = lower value 0.915 | locus YHR013C, strain ard1, stronger effect = lower value 0.891 | locus YHR027C, strain rpn1, stronger effect = lower value 0.989 | locus YHR030C, strain SLT2, stronger effect = lower value 0.994 and 1.02 | locus YHR079C, strain IRE1 (second series), stronger effect = lower value 0.986 | locus YHR079C, strain IRE1, stronger effect = lower value 1.03 | locus YHR094C, strain hxt1, stronger effect = lower value 0.998 | locus YHR129C, strain ARP1, stronger effect = lower value 1 | locus YHR142W, strain chs7, stronger effect = lower value 0.957 | locus YHR200W, strain rpn10, stronger effect = lower value 0.992 | locus YIL066C, strain RNR3, stronger effect = lower value 0.978 | locus YIL073C, strain SPO22, stronger effect = lower value 1.05 | locus YIL125W, strain kgd1, stronger effect = lower value 0.97 | locus YIR030C, strain dcg1, stronger effect = lower value 0.986 | locus YJL092W, strain hpr5, stronger effect = lower value 0.987 | locus YJL095W, strain BCK1 (second series), stronger effect = lower value 0.965 | locus YJL095W, strain BCK1, stronger effect = lower value 0.98 and 1.02 | locus YJL115W, strain asf1, stronger effect = lower value 0.957 | locus YJL129C, strain trk1, stronger effect = lower value 1.06 | locus YJL134W, strain LCB3, stronger effect = lower value 0.985 | locus YJL154C, strain vps35, stronger effect = lower value 0.97 | locus YJL164C, strain tpk1, stronger effect = lower value 0.964 | locus YJL166W, strain qcr8, stronger effect = lower value 0.984 | locus YJL168C, strain set2, stronger effect = lower value 0.996 | locus YJL187C, strain SWE1 (second series), stronger effect = lower value 1 | locus YJR043C, strain POL32, stronger effect = lower value 1.02 | locus YJR066W, strain TOR1, stronger effect = lower value 0.972 | locus YJR075W, strain HOC1, stronger effect = lower value 1 | locus YKL009W, strain mrt4, stronger effect = lower value 0.96
active: locus YAL021C, strain ccr4, stronger effect = lower value 0.829 | locus YAL026C, strain drs2, stronger effect = lower value 0.466 | locus YDR137W, strain rgp1, stronger effect = lower value 1.32 [resistant] | locus YFR010W, strain ubp6, stronger effect = lower value 0.88
